Screening data as filed in PubChem BioAssay.
AmpC inh detg: AmpC beta-lactamase inhibition with detergent present; AmpC hydrolysis of nitrocefin, absorbance 480 nm, 0.01% Triton; 370,000 compounds, 0.041% hits; P00811; Potency, µM (highest dose often 114 µM), actives largely listed as inhibitors; AID 485294; further: nearly all actives have a fitted effect of over 25% in size
Target sequence (P00811 whole entry, looked up): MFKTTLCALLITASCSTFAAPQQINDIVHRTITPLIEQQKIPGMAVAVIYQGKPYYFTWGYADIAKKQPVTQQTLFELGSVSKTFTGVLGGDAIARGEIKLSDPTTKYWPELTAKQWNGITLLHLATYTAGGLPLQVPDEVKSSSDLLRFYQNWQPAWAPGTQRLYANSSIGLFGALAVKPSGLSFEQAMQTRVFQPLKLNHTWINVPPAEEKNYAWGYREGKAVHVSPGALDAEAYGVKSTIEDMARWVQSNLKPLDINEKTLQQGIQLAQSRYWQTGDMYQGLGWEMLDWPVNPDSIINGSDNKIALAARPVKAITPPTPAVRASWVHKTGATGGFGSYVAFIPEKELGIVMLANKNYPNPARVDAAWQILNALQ
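20 mM phosphate pH 7.0 + 0.01% (detergent screen) or 0.0001% Triton X-100; 5.3 nM AmpC reagent; cpd preinc 15 min RT; nitrocefin (800 uM stock) to start; A480 q20 s × 4 min; Activity was normalised to no-enzyme and no-compound control wells.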
Cycloheximide cs: affects cycloheximide protein synthesis inhibition readout, counter-screen; cell reporter, cycloheximide protein synthesis inhibition counterscreen; max response, %; 300,000 compounds, 12% hits; in the data active means max response mostly above about 13%, no sharp cut-off; inactive means mostly below about 14%; further: read at 38.3 µM for the half of the compounds with a filed dose
SARS PLpro yeast: blocks SARS-CoV papain-like protease in a yeast assay | S. cerevisiae expressing SARS-CoV PLpro, growth rescue | Potency, µM (series often up to 32.9 µM), usual class: activators | 330,000 compounds, 0.19% hits; calls by dose curve; further: nearly all actives have a fitted effect of over 55% in size
AmpC inh no detg: AmpC beta-lactamase inhibition without detergent. AmpC nitrocefin hydrolysis, absorbance 480 nm, 0.0001% Triton. 330,000 compounds, 0.52% hits. Potency, µM (titrated, usually from 57.1 µM), actives largely listed as inhibitors. AID 485341. P00811; further: nearly all actives have a fitted effect of over 20% in size
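20 mM phosphate pH 7.0 + 0.01% (detergent screen) or 0.0001% Triton X-100; 5.3 nM AmpC reagent; cpd preinc 15 min RT; nitrocefin (800 uM stock) to start; A480 q20 s × 4 min; Activity was normalised to no-enzyme and no-compound control wells.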
Shiga toxin inh: inhibitors of Shiga toxin in Vero cells. Vero cells, Shiga toxin protein synthesis inhibition reporter. inhibition, % at 38.7 µM. 290,000 compounds, 9.2% hits. AID 2315; in the data active means inhibition mostly above about 28%, no sharp cut-off; inactive means mostly below about 43%
AMA1-RON2 inh: disrupts binding of P. falciparum AMA1 to RON2; AlphaScreen AMA1-biotinylated RON2 peptide binding; Potency, µM (top dose mostly 58.2 µM), actives largely listed as inhibitors; 360,000 compounds, 0.2% hits; AID 720542; further: nearly all actives have a fitted effect of over 45% in size
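AMA1 (3D7) with his tag at 25 nM final met compounds first, then biotinylated RON2 peptide at 25 nM; detection used donor plus acceptor beads, 10 µg/mL apiece, read by AlphaScreen after 30 min at room temperature.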
Of the large screens only hits and unclear results are named; the others gave an inactive call. Shown is part of a subset that was picked to be rich in hits. Unless noted, the call rests on the fitted dose curve; in most records, active means well fitted curve in the direction sought with a large enough effect; inconclusive means small, poorly fitted or top-dose-only effect, or another doubt; inactive means no such curve, though single readings can be large; an effect the other way counts as inactive or inconclusive.

O=C(Nc1nc2c(F)cc(F)cc2s1)C1CC1	Cycloheximide cs 44, Shiga toxin inh 85
CNC(=O)Oc1ccc(-c2cn3cc(Cl)ccc3n2)cc1	Cycloheximide cs 21
C(=N\Nc1nc2ccccc2[nH]1)/C1CCCCC1	Cycloheximide cs 61, Shiga toxin inh 114
O=C(N/N=C/c1cccs1)c1n[nH]c2c1CCCC2	none
CC12C(=O)N(Cc3ccco3)C(=O)C1C1c3ccccc3C2c2ccccc21 (stereo not given)	Cycloheximide cs 46
NNc1nc2c(-c3cccc(C(F)(F)F)c3)nnn2c2ccccc12	Cycloheximide cs 15, Shiga toxin inh 53
CC1CCN(C(=O)c2cc3c(=O)n4ccccc4nc3s2)CC1	Shiga toxin inh 83.4
CNc1nnc(CSc2nc3ccccc3s2)s1	Cycloheximide cs 22, Shiga toxin inh 84
Nc1cc(C(=O)c2cccs2)ccc1Cl	AmpC inh detg inconclusive, Cycloheximide cs 17
Cc1cs/c(=N/C(=S)Nc2ccccc2)n1C	Cycloheximide cs 100.8, Shiga toxin inh 142.6
CN(C)CCCN(C(=O)c1ccc(Cl)s1)c1nc2cc3c(cc2s1)OCO3	none
COc1ccc(OC)c(C2C(C(=O)Nc3ccc(F)cc3)=C(C)Nc3nc(CCCO)nn32)c1 (stereo not given)	AmpC inh no detg 8.9µM
CCCCN(C(=O)c1cc2c(s1)CCC2)c1c(N)n(CC(C)C)c(=O)[nH]c1=O	AmpC inh detg inconclusive (no result: Cycloheximide cs, Shiga toxin inh)
Cc1ccc2c(c1)c(N=NC(N)=O)c(O)n2C	none
O=C(NCCc1ccccc1)c1ccc2nc(N3CCOCC3)sc2c1	AmpC inh detg inconclusive, Cycloheximide cs 12
Fc1ccc(F)c(C2=NNC(=Nc3ccccc3F)SC2)c1	Cycloheximide cs 130.2, Shiga toxin inh 149.7
COc1ccc(C(=O)c2sc(Nc3ccccc3)nc2C)cc1	none
Cc1ccc(/C=C/C(=O)Nc2ccc(S(=O)(=O)Nc3cc(C)nc(C)n3)cc2)cc1	AmpC inh detg inconclusive
O=C(Nc1ccccc1Cl)c1cccs1	Cycloheximide cs 27, Shiga toxin inh 104
CSc1ncccc1C(=O)OCC(=O)c1ccc(Cl)s1	none (no result: AmpC inh detg, Cycloheximide cs, SARS PLpro yeast, AmpC inh no detg, Shiga toxin inh)
C/C(CC(=O)Nc1ccc(Cl)c(C(F)(F)F)c1)=N\NC(=O)c1cnccn1	Cycloheximide cs 41, Shiga toxin inh 74
COCCCn1c(SCc2nnc(-c3ccc(OC)c(OC)c3)o2)nnc1-c1ccncc1	none
COc1ccc(CC(=O)NCc2nnc(SCC(=O)Nc3nccs3)n2-c2ccccc2)cc1	AmpC inh detg inconclusive
O=C(CC1C(=O)NCCN1Cc1cccc(F)c1F)NC1CCCCCC1 (stereo not given)	none
COC(=O)c1ccccc1S(=O)(=O)N(Cc1ccco1)Cc1cc2cc(OC)ccc2[nH]c1=O	none
Cn1c(SCC(=O)Nc2ccc(N3CCOCC3)cc2)nnc1-c1ccccc1	AmpC inh detg inconclusive
Cc1ccc(C(=O)Nc2cccnc2)cc1S(=O)(=O)N1CCCCCC1	Cycloheximide cs 26
Cc1cc(OCC(=O)Nc2ccccn2)c2c(C)cc(=O)oc2c1	none
C/C(=N\NC(=O)COc1ccc(C#N)cc1)c1ccc(N2CCOCC2)cc1	Shiga toxin inh 26
COC(=O)c1cccc(C#CC(NP(=O)(c2ccccc2)c2ccccc2)c2ccccc2)c1 (stereo not given)	none
O=C(NC(=S)NCC1CCCO1)c1cccs1 (stereo not given)	Cycloheximide cs 12, SARS PLpro yeast inconclusive
CC1(C)CC2CC(C)(CN2C(=O)COC(=O)c2ccc(Cl)cc2N)C1 (stereo not given)	AmpC inh detg inconclusive
O=C(Nc1ccccc1C(=O)N/N=C/c1ccco1)c1ccc(F)cc1	none
CN1OC[C@@H]2CN(S(=O)(=O)c3ccccc3)[C@H](c3cccc(Br)c3)C[C@@H]21	none (no result: AmpC inh detg, Cycloheximide cs, SARS PLpro yeast, AmpC inh no detg, Shiga toxin inh)
CCN1C[C@@]2(COC)CCC(OC)[C@]34C5C[C@]6(O)[C@@H](OC)C[C@](OC(C)=O)(C([C@H](OC)C23)[C@H]14)C5[C@H]6OC(=O)c1ccc(OC)cc1 (stereo not given in full)	Cycloheximide cs 21.3, Shiga toxin inh 23.2 (no result: AmpC inh detg, SARS PLpro yeast, AmpC inh no detg, AMA1-RON2 inh)
O=C(C1=C(O)C(=O)N(c2ncccn2)C1c1cccc(Cl)c1)c1ccco1 (stereo not given)	none (no result: SARS PLpro yeast, AmpC inh no detg)
COc1ccc2c(=O)c(-c3ccccc3)c(C)oc2c1	Shiga toxin inh 34
Cc1ccc(-c2nnc(-c3cccs3)o2)cc1	Cycloheximide cs 31.4, Shiga toxin inh 71.7
O=C(NCc1cc(C(F)(F)F)ccc1F)C1CCC(=O)N(C2CCCCCC2)C1 (stereo not given)	none
COC(=O)c1cc(NC(=O)c2oc(=O)c3ccccc3c2-c2ccccc2)cc(C(=O)OC)c1	none (no result: Cycloheximide cs, SARS PLpro yeast, AmpC inh no detg, Shiga toxin inh, AMA1-RON2 inh)
COc1ccc2cc3cc(C(=O)NC(C)C)oc3nc2c1	Cycloheximide cs 48.1, Shiga toxin inh 75.5
CCc1cccc(CC)c1NC1=NS(=O)(=O)c2ccccc21	none (no result: Cycloheximide cs, SARS PLpro yeast, AmpC inh no detg, Shiga toxin inh, AMA1-RON2 inh)
Cc1nn(-c2nc3ccccc3s2)c(C)c1Oc1ccccc1O	Cycloheximide cs 32, Shiga toxin inh 72
CC1(C(=O)NCc2ccc(F)c(F)c2)Cc2c(-c3cccc(C(F)(F)F)c3)ccnc2O1 (stereo not given)	none (no result: AmpC inh detg, Cycloheximide cs, SARS PLpro yeast, AmpC inh no detg, Shiga toxin inh)
O=C1CC2(CCN(S(=O)(=O)c3ccccc3)CC2)Oc2ccccc21	none (no result: Cycloheximide cs, Shiga toxin inh)
O=C(Nc1ncc(Cc2cccc(Cl)c2)s1)c1cccs1	Cycloheximide cs 54, Shiga toxin inh 126
C/C(=N\Nc1nncc2ccccc12)c1ccc(O)cc1	Cycloheximide cs 28, Shiga toxin inh 54
Cc1noc(C)c1CSc1nc2ccccc2[nH]1	AmpC inh detg inconclusive
Cc1c(NC(=O)CSc2n[nH]c(=O)n2-c2ccccc2)c(=O)n(-c2ccccc2)n1C	none
CC(C)=CC(=O)NCCc1ccccc1	Cycloheximide cs 45, Shiga toxin inh 93 (no result: SARS PLpro yeast, AmpC inh no detg)
CC(C)Oc1ccc(C(=O)CCN2CCCCC2)cc1	none
c1ccc(-c2cc(-c3nc(-c4ccccn4)no3)c3ccccc3n2)cc1	none (no result: AmpC inh detg, Cycloheximide cs, SARS PLpro yeast, AmpC inh no detg, Shiga toxin inh)
C#CCNC(=O)C1=C[C@H](c2ccc3c(c2)OCO3)C[C@H](OCc2ccc(CO)cc2)O1	Cycloheximide cs 18
CCOC(=O)CC(=O)CSc1nc2c(cc1C#N)CCCCCC2	AmpC inh detg inconclusive
COc1ccccc1N(CC(=O)Nc1ccc(C)c(Cl)c1)S(=O)(=O)c1ccc(C)cc1	none (no result: Cycloheximide cs, SARS PLpro yeast, AmpC inh no detg, Shiga toxin inh, AMA1-RON2 inh)
COc1ccc(CCC(C)NCc2cc(OC)cc(OC)c2)cc1 (stereo not given)	none
Cn1cnc([N+](=O)[O-])c1S(=O)(=O)Oc1cccc2ccccc12	none (no result: AmpC inh detg, Cycloheximide cs, SARS PLpro yeast, AmpC inh no detg, Shiga toxin inh)
O=C(c1cccs1)N(Cc1cccnc1)c1nc2c(F)cc(F)cc2s1	none (no result: Cycloheximide cs, SARS PLpro yeast, AmpC inh no detg, Shiga toxin inh, AMA1-RON2 inh)
Cc1nn(-c2ccccc2)c(N2CCCC2)c1/C=C1\N=C(c2ccc(F)cc2)OC1=O	none
Cc1ccsc1C(=O)Nc1nc2ccccc2[nH]1	Cycloheximide cs 27.8, Shiga toxin inh 74.6
COc1ccc(O)c(-c2cc(-c3cccs3)[nH]n2)c1	AmpC inh detg inconclusive, Cycloheximide cs 43, Shiga toxin inh 155
